Consider 10 compounds from PubChem BioAssay (EPA / NIEHS).

Several values for one entry are separate records, joined by “and”; a condition that tells them apart may be missing. Equal entries are not always repeated. Results filed as inconclusive are left out. Activity calls are given as the source filed them. The calls were made as follows, unless noted: active = hit-call score of the fitted dose curve at least 0.9, where 1 is the maximum; inconclusive = response in the unintended direction; inactive = score below 0.9.

A short description of test [1]: TOX21_p53_BLA_p2_viability: Viability Assessment in the Tox21 HCT-116 p53 Agonism Beta-lactamase Assay, Phase 2 (AID 2283591).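 Also: compound exposure lasted 16 h at 37 °C; actives lower the ATP signal meaning cytotoxicity.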 The essentials:
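HCT-116 p53-bla cells (4000/well) rested 5 h at 37C, then received compounds in DMSO (217-fold dilution) for 16 h at 37C, 5% CO2. After the CCF4 read, CellTiter-Glo was added; ATP luminescence was read after 30 min at room temperature.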

For test [2], the target named is Cellular tumor antigen p53 (Homo sapiens) (UniProt P04637). As to the kind of experiment: TOX21_p53_BLA_p2_ratio: Tox21 HCT-116 p53 Agonism Beta-lactamase Assay, Ratio, Phase 2 (AID 2283592). The method in brief: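 In this cell-based reporter format, HCT116 cells were dosed with chemicals delivered from DMSO by 217-fold dilution and incubated 16 h at 37C. Emission at 460 and 530 nm after 2 h CCF4-AM loading provided the ratio, fitted upward versus DMSO.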

Test [3] can be described thus: TOX21_p53_BLA_p3_viability: Viability Assessment in the Tox21 HCT-116 p53 Agonism Beta-lactamase Assay, Phase 3 (AID 2283593).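 Also: cells exposed to compound for 16 h before reading.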 The essentials:
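HCT-116 cells (4000/well) rested 5 h at 37C, then got DMSO compounds by pin tool (217-fold dilution) for 16 h at 37C, 5% CO2. After the bla read, CellTiter-Glo was added and luminescence read at 30 min, room temperature.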

Test [4] has as its target Cellular tumor antigen p53 (Homo sapiens) (UniProt P04637). The test is described as follows: TOX21_p53_BLA_p3_ratio: Tox21 HCT-116 p53 Agonism Beta-lactamase Assay, Ratio, Phase 3 (AID 2283596). The method in brief:
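HCT116 p53-bla cells (4000/well) given compound in DMSO (217-fold dilution) after 5 h, incubated 16 h at 37C. CCF4-AM substrate 2 h at room temperature; 460/530 nm emission ratio, gain fitted against DMSO.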

The nature of test [5]: TOX21_p53_BLA_p4_viability: Viability Assessment in the Tox21 HCT-116 p53 Agonism Beta-lactamase Assay, Phase 4 (AID 2283597).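 Also: hits lower the luminescence signal meaning cytotoxicity.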 The essentials:
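We seeded HCT116 p53 reporter cells at 4000/well and waited 5 h. We then added compounds in DMSO at a 217-fold dilution and incubated for 16 h. Viability was read as CellTiter-Glo luminescence after 30 min at RT.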

The target in test [6] is Cellular tumor antigen p53 (Homo sapiens) (UniProt P04637). As to the kind of experiment: TOX21_p53_BLA_p5_ratio: Tox21 HCT-116 p53 Agonism Beta-lactamase Assay, Ratio, Phase 5 (AID 2283599). The essentials: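 HCT-116 cells carrying a p53-inducible beta-lactamase reporter were seeded at 4000 cells/well and dosed after 5 h with compound in DMSO (217-fold dilution). After 16 h at 37C, CCF4-AM substrate was added for 2 h, and the 460/530 nm emission ratio was scored as gain-of-signal versus DMSO.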

A short description of test [7]: TOX21_p53_BLA_p5_viability: Viability Assessment in the Tox21 HCT-116 p53 Agonism Beta-lactamase Assay, Phase 5 (AID 2283600). The method in brief:
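Compounds, pinned from DMSO at 217-fold dilution, were left on the cells for 16 h. The viability endpoint was ATP content measured by CellTiter-Glo luminescence, where falling signal reflects cytotoxicity.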

In test [8] the target is Cellular tumor antigen p53 (Homo sapiens) (UniProt P04637). The test is described as follows: TOX21_p53_BLA_p4_ratio: Tox21 HCT-116 p53 Agonism Beta-lactamase Assay, Ratio, Phase 4 (AID 2283601). The method in brief: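 HCT116 cells carrying an inducible beta-lactamase reporter were plated at 4000 cells/well, rested 5 h, then exposed to compounds in DMSO (217-fold dilution) for 16 h at 37C. CCF4-AM substrate was loaded 2 h at room temperature; 460/530 nm emission ratio scored gain-of-signal versus DMSO.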

The target of test [9] is PGR (gene 5241) (UniProt P06401). As to the kind of experiment: TOX21_PR_BLA_Followup_Agonist_ratio: Tox21 HEK293 Progesterone Receptor (PR) Agonism Beta-lactamase Follow-Up Assay, Ratio (AID 2283933). The method in brief: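 HEK293T PR-UAS-bla, 2% CS-FBS; 6 hr preincubation, cpd/DMSO pinned, 16 hr 37C/5% CO2; LiveBLAzer B/G 2 hr RT; FRET ch2/ch1 ratio, agonist direction vs DMSO. Viability by CellTiter-Glo in same wells.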

Test [10] has the same target. The test is described as follows: TOX21_PR_BLA_Followup_Antagonist_ratio: Tox21 HEK293 Progesterone Receptor (PR) Antagonism Beta-lactamase Follow-Up Assay, Ratio (AID 2283934). The essentials: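 HEK293T PR-UAS-bla, 2% CS-FBS; 6 hr plating, then cpd + R5020 (1 nM final), 16 hr 37C/5% CO2. B/G FRET substrate 2 h RT. Ratio ch2/ch1 vs DMSO; CellTiter-Glo viability multiplexed, autofluorescence checked.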

Test [11] in a line: TOX21_PR_BLA_Followup_Agonist_viability: Viability Assessment in the Tox21 HEK293 Progesterone Receptor (PR) Agonism Beta-lactamase Follow-Up Assay (AID 2283935).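 Also: signal loss means lower viability so actives are cytotoxic.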 The method in brief: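 HEK293T PR-UAS-bla, 3,000 cells/well, 2% CS-FBS; 6 hr pre-incubation; cpd in DMSO, 16 hr 37C; LiveBLAzer 2 hr RT, then CellTiter-Glo 30 min RT, luminescence. Decrease = lost viability.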
The nature of test [12]: TOX21_PR_BLA_Followup_Antagonist_viability: Viability Assessment in the Tox21 HEK293 Progesterone Receptor (PR) Antagonism Beta-lactamase Follow-Up Assay (AID 2283936).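 Also: hits lower the luminescence signal meaning cytotoxicity.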 The essentials: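 PR-UAS-bla HEK293T cells (3,000/well, 2% charcoal-stripped FBS) given compound plus R5020 agonist, 16 h at 37C. CellTiter-Glo added after bla read, 30 min at room temperature; luminescence loss indicates cytotoxicity.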

Test [13] concerns the target PGR (gene 5241) (UniProt P06401). The test is described as follows: TOX21_PR_LUC_Followup_Agonist: Tox21 HEK293 Progesterone Receptor (PR) Agonism Luciferase Follow-Up Assay (AID 2283937; active = hit-call score of the fitted dose curve at least 0.9, where 1 is the maximum; inactive = score below 0.9). The method in brief:
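Cells: HEK293-PR-A-luc, 3,000/well, 10% charcoal-stripped FBS assay medium. Compound added after 5 h; 16 h, 37C, 0% CO2. ONE-Glo luciferase, luminescence. Positive fit vs DMSO.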

The nature of test [14]: TOX21_PR_LUC_Followup_Agonist_viability: Viability Assessment in the Tox21 HEK293 Progesterone Receptor (PR) Agonism Luciferase Follow-Up Assay (AID 2283941).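 Also: loss of signal means cytotoxicity so actives lower viability.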 The essentials: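 Cells were kept 5 days in charcoal-stripped serum medium before plating HEK293-PR-A-luc at 3,000 cells/well. After 5 h they received DMSO-dissolved compound and incubated 16 h at 37C. Viability was taken from CellTiter-Glo ATP luminescence.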

Sequence of PGR (gene 5241) (P06401 whole entry, looked up): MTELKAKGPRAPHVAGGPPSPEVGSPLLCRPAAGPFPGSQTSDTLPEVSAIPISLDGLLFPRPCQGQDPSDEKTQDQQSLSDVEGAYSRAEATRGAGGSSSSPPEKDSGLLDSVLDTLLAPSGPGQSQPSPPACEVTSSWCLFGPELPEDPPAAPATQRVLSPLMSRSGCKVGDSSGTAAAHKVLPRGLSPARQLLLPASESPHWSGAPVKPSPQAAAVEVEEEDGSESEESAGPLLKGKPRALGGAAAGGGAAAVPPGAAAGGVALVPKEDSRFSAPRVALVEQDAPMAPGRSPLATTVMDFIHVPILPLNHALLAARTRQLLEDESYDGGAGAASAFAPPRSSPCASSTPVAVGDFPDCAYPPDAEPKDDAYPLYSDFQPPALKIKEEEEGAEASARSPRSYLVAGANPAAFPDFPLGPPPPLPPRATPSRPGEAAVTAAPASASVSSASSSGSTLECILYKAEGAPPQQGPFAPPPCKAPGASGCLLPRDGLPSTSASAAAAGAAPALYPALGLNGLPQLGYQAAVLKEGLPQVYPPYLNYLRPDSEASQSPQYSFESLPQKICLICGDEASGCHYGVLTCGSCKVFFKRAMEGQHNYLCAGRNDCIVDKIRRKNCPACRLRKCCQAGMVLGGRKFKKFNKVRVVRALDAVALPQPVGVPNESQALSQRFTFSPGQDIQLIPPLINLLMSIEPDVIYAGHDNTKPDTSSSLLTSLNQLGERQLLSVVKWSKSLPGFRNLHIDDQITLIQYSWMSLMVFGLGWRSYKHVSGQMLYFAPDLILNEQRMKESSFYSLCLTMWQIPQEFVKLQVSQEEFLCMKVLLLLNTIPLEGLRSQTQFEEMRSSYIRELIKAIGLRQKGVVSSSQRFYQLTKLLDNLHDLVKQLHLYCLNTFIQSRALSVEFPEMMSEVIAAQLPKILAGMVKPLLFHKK
Sequence of Cellular tumor antigen p53 (Homo sapiens) (P04637 whole entry, looked up): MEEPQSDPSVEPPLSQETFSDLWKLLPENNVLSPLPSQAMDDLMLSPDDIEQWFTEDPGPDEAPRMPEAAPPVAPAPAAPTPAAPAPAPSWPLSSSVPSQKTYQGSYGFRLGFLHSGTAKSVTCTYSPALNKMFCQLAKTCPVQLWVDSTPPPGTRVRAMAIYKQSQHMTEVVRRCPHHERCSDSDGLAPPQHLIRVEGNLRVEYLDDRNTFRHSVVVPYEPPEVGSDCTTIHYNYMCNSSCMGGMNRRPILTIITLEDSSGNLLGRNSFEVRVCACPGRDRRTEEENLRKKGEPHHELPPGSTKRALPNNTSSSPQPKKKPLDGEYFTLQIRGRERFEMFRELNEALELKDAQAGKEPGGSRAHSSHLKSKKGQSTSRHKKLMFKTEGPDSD

Broadly, the AC50 is the concentration at which the activity in the assay is half-maximal. For `CCCCCCCCCCCC[N+](C)(C)CCOc1ccccc1`, the concentration at half-maximal activity (AC50) in test [1] was 28.1 µM (active) and 30.3 µM (active); in test [2], 33.3 µM (active) and 40.8 µM (active); in test [3] it was 53 µM (active) and 22.3 µM (active); in test [4] it was 84.4 µM (active) and 43.8 µM (active); in test [5] it was 37.5 µM (active) and 16.3 µM (active); in [6], 85.4 µM (active) and 44.8 µM (active). The concentration at half-maximal activity (AC50) in [7] was 54.3 µM (active) and 33.6 µM (active); in [8], 36.1 µM (active).
Consider `COc1ccc2c3c1O[C@H]1[C@@H](O)C=C[C@H]4[C@@H](C2)NCC[C@@]341`, for which the call in test [1], in [2], in [3], in test [4], in [5] and in [6] was inactive. Further, the compound was classed as inactive in test [7] and in [8].
`CC[C@H](OC(C)=O)C(C[C@H](C)NC)(c1ccccc1)c1ccccc1`: the outcome in test [1], in test [2], in [3], in test [4], in test [6] and in test [7] was inactive. The result in [8] was inactive. The half-maximal activity concentration (AC50) in test [5] is 51.1 µM (active).
As for `O=Cc1ccccc1`, the result in test [1], in test [2], in test [3], in [4], in test [5] and in test [6] was inactive. Moreover, the call in test [7] and in [8] was inactive.
Regarding `[O]=[Cd]`, the compound was called inactive in [1], in test [2], in [3], in test [4], in [5] and in test [6]. Also, the call in test [7] and in [8] was inactive.
In the case of `CCOC(=O)C1(c2ccccc2)CCN(CCC(C#N)(c2ccccc2)c2ccccc2)CC1`, the outcome (in [1]; in [3]; in test [5]; in test [7]; with PGR (gene 5241) [9]; in [11]) was inactive. Moreover, the result (in test [12]; with PGR (gene 5241) [13]; in test [14]) was inactive. In addition, the AC50 in test [2] is 16.3 µM (active) and 6.96 µM (active); in test [4], 41.6 µM (active) and 7.95 µM (active); in test [6], 56.4 µM (active) and 23.9 µM (active); in test [8] it was 43.7 µM (active) and 8.27 µM (active); with PGR (gene 5241) [10] it was 13.7 µM (active).
Turning to `C#C[C@]1(OC(=O)CCCCCC)CC[C@H]2[C@@H]3CCC4=CC(=O)CC[C@@H]4[C@H]3CC[C@@]21C`, the figures for the AC50 in [1] and in test [3] were 8.02 µM (active) and 23 µM (active), respectively. The result in test [2], in test [4], in test [5], in [6], in test [7] and in test [8] was inactive.
On to `CCOP(=S)(OCC)SC(CCl)N1C(=O)c2ccccc2C1=O` (stereo unspecified), for which the outcome in [1], in test [2], in test [3], in [4], in [5] and in test [6] was inactive. Moreover, the compound was classed as inactive in test [7] and in test [8].
With `Clc1ccc(CO/N=C(\Cn2ccnc2)c2ccc(Cl)cc2Cl)c(Cl)c1`, the concentration at half-maximal activity (AC50) is 23 µM (active) in [1]; 38.7 µM (active) in [2]; 42.8 µM (active) in test [4]; 33.4 µM (active) in test [5]; 36.3 µM (active) in test [6]; 33 µM (active) in test [8]. The compound was called inactive in test [3] and in test [7].
For the compound `OC(O)C(Cl)(Cl)Cl`, the compound was classed as inactive in test [1], in test [2], in [3], in test [4], in test [5] and in test [6]. The compound was called inactive in [7] and in test [8].
